Assay results published in PubChem BioAssay (Tox21).
Records with an inconclusive call do not appear. The source made the active and inactive calls. Unless noted, calls come from the whole dose curve; as a rule, active = well fitted curve in the direction sought with a large enough effect in the repeat runs; inconclusive = weak or mixed curves; inactive = no such curve, though single readings can be large; an effect the other way counts as inactive or inconclusive.

Assays:
[1] = qHTS assay to identify small molecule agonists of the hypoxia (HIF-1) signaling pathway - cell viability counter screen (AID 1224844; calls by dose curve; note: nearly all actives have a fitted effect of over 50% in size)
Outline: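 In this counter screen, HRE-bla ME-180 cell viability after 17 hrs of compound exposure at 37C was read by CellTiter-Glo luminescence, multiplexed with the beta-lactamase reporter measurement.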

[2] = qHTS assay to identify small molecule agonists of H2AX (AID 1224845; active = well fitted activation curve with a large enough effect in the signal ratio in the repeat runs, not every such curve was filed as active; the % refers to the signal ratio; note: potency is the fitted concentration of half-maximal effect)
Outline: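 Wild-type CHO-K1 cells, plated overnight, exposed 3hr at 37C to 15 concentrations (0.76% DMSO final). Lysed, then HTRF anti-pH2AX (S139) cryptate and anti-H2AX-d2 antibodies, 24 hr room temperature; 665/620 nm emission read.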

[3] = qHTS assay to identify small molecule agonists of the hypoxia (HIF-1) signaling pathway (AID 1224846; active = well fitted activation curve with a large enough effect in the signal ratio in the repeat runs, not every such curve was filed as active; the % refers to the signal ratio; note: potency is the fitted concentration of half-maximal effect)
Outline: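 ME-180 HRE-bla reporter cells; compounds in DMSO, 17 h at 37C; read-out beta-lactamase via CCF4-AM FRET.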

[4] = qHTS assay to identify small molecule agonists of H2AX - cell viability counter screen (AID 1224847; calls by dose curve; note: top concentration of the series differs between compounds; nearly all actives have a fitted effect of over 30% in size)
Outline: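 Counter-screen for viability: CellTiter-Glo ATP luminescence read after 3 h compound treatment (15-point titration, 0.76% DMSO final) of CHO-K1 cells at 37C, with 30 min room-temperature reagent incubation.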

[5] = qHTS RealTime-Glo MT Cell Viability Assay in HepG2 cells - 24 hour (AID 1224867); note: nearly all actives have a fitted effect of over 50% in size
Outline: (§1)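 Tox21 10K library screened in qHTS format on HepG2 cells carrying RealTime-Glo reagents. Compounds were added after a 5 h preincubation, and the luminescent signal from continuous culture was measured repeatedly during 40 h treatment.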

[6] = qHTS RealTime-Glo MT Cell Viability Assay in HEK293 cells - 32 hour (AID 1224868); note: top concentration of the series differs between compounds; nearly all actives have a fitted effect of over 50% in size
Outline: (§2)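 Luminescence generated by NanoLuc from substrate produced by living HEK293 cells served as the viability signal. Each value reflects the reading at its stated time point during continuous 40 h compound exposure at 37 C.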

[7] = A CellTox Green Cytotoxicity Assay to monitor cytotoxicity in HEK293 cells - 0 hour (AID 1224869); note: nearly all actives have a fitted effect of over 50% in size
Outline: (§3)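 Real-time, in one plate: 600 HEK293 cells/well with dead-cell DNA dye, pinned compound after 5 h, 37 C incubation over 40 h; viable cells give no appreciable fluorescence.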

[8] = qHTS RealTime-Glo MT Cell Viability Assay in HepG2 cells - 40 hour (AID 1224870); note: nearly all actives have a fitted effect of over 50% in size
Outline: (§4)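 HepG2 cells (600/well) mixed with RealTime-Glo MT reagent, settled 5 h at 37 C/5% CO2 before compound addition. Nonlytic NanoLuc luminescence from viable-cell prosubstrate reduction read repeatedly during 40 h treatment at 37 C.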

[9] = A CellTox Green Cytotoxicity Assay to monitor cytotoxicity in HEK293 cells - 40 hour (AID 1224871); note: nearly all actives have a fitted effect of over 45% in size
Outline: as §3

[10] = qHTS RealTime-Glo MT Cell Viability Assay in HEK293 cells - 16 hour (AID 1224872)
Outline: as §2

[11] = qHTS RealTime-Glo MT Cell Viability Assay in HepG2 cells - 8 hour (AID 1224873); note: nearly all actives have a fitted effect of over 55% in size
Outline: as §4

[12] = qHTS RealTime-Glo MT Cell Viability Assay in HEK293 cells - 40 hour (AID 1224874); settings: RealTime-Glo luminescence; max response: hits give low values; note: nearly all actives have a fitted effect of over 50% in size
Outline: (§5)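 Kinetic, non-lysing viability readout. Seed HEK293 (600/well) with reagent, incubate 5 h at 37 C/5% CO2, pin 23 nL compound in DMSO, incubate at 37 C, read luminescence at 0, 8, 16, 24, 32, 40 h.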

[13] = A CellTox Green Cytotoxicity Assay to monitor cytotoxicity in HEK293 cells - 24 hour (AID 1224875); note: series mostly up to about 77 µM; nearly all actives have a fitted effect of over 45% in size
Outline: as §3

[14] = qHTS RealTime-Glo MT Cell Viability Assay in HepG2 cells - 32 hour (AID 1224877); note: nearly all actives have a fitted effect of over 55% in size
Outline: as §1

[15] = qHTS RealTime-Glo MT Cell Viability Assay in HEK293 cells - 0 hour (AID 1224880); note: top concentration of the series differs between compounds; nearly all actives have a fitted effect of over 45% in size
Outline: as §5

[16] = A CellTox Green Cytotoxicity Assay to monitor cytotoxicity in HepG2 cells - 16 hour (AID 1224876); note: nearly all actives have a fitted effect of over 45% in size
Outline: (§6)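 Cytotoxicity was tracked as dead-cell DNA fluorescence in HepG2 cells treated with test compounds at 37 C; each time-point value comes from one kinetic series spanning 0, 8, 16, 24, 32 and 40 h.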

[17] = A CellTox Green Cytotoxicity Assay to monitor cytotoxicity in HepG2 cells - 40 hour (AID 1224879); note: nearly all actives have a fitted effect of over 40% in size
Outline: as §6

[18] = A CellTox Green Cytotoxicity Assay to monitor cytotoxicity in HepG2 cells - 24 hour (AID 1224878); note: nearly all actives have a fitted effect of over 45% in size
Outline: as §6
% is set by controls: 0 for no effect and ±100 for the full control effect.

Nc1c(Cl)c(Cl)c(Cl)c(Cl)c1Cl
inactive: Potency [1] | Potency [2] | Potency [3] | Potency [4] | Potency [5] | Potency [6] | Potency [7] | Potency [8] | Potency [9] | Potency [10] | Potency [11] | max response [12] -2.22% | Potency [13] | Potency [14] | Potency [15]

COc1ccc2[nH]cc(CCN(C(C)C)C(C)C)c2c1
inactive: Potency [1] | Potency [2] | Potency [3] | Potency [4] | Potency [5] | Potency [6] | Potency [7] | Potency [8] | Potency [9] | Potency [10] | Potency [11] | max response [12] -12% | Potency [13] | Potency [16] | Potency [14] | Potency [15]

CC#C[C@]1(O)CC[C@H]2[C@@H]3C[C@H](C)C4=CC(=O)CC[C@]4(C)[C@H]3CC[C@@]21C
inactive: Potency [1] | Potency [3] | Potency [4] | Potency [5] | Potency [7] | Potency [8] | Potency [9] | Potency [10] | Potency [11] | Potency [13] | Potency [16] | Potency [14]
active: Potency [2] 7.8 µM

CCC(C)Br (centres undefined)
inactive: Potency [1] | Potency [2] | Potency [3] | Potency [4] | Potency [5] | Potency [6] | Potency [7] | Potency [8] | Potency [9] | Potency [10] | Potency [11] | Potency [13] | Potency [14] | Potency [17] | Potency [15]

CC(=O)O.CC(=O)O.CC(=O)O.CC(=O)O.CC(=O)O.CC(=O)O.CC(=O)O.O.O.[Cr].[Cr].[Cr]
inactive: Potency [1] | Potency [2] | Potency [3] | Potency [4] | Potency [5] | Potency [6] | Potency [7] | Potency [8] | Potency [9] | Potency [10] | Potency [11] | Potency [13] | Potency [16] | Potency [14] | Potency [17] | Potency [15]

CNC(=O)CSP(=O)(OC)OC
inactive: Potency [1] | Potency [2] | Potency [3] | Potency [4] | Potency [5] | Potency [6] | Potency [7] | Potency [8] | Potency [9] | Potency [10] | Potency [11] | max response [12] 5.27% | Potency [13] | Potency [16] | Potency [14] | Potency [18] | Potency [17] | Potency [15]

CC(C)=CC1C(C(=O)OC(C#N)c2cccc(Oc3ccccc3)c2)C1(C)C (centres undefined)
inactive: Potency [1] | Potency [2] | Potency [3] | Potency [4] | Potency [5] | Potency [6] | Potency [7] | Potency [8] | Potency [9] | Potency [10] | Potency [11] | max response [12] -3.44% | Potency [13] | Potency [16] | Potency [14] | Potency [18] | Potency [17] | Potency [15]

CC1CN1 (centres undefined)
inactive: Potency [1] | Potency [2] | Potency [3] | Potency [4] | Potency [5] | Potency [6] | Potency [7] | Potency [8] | Potency [9] | Potency [10] | Potency [11] | Potency [13] | Potency [16] | Potency [14] | Potency [18] | Potency [17] | Potency [15]

c1cc[n+]2c(c1)-c1cccc[n+]1CC2
inactive: Potency [1] | Potency [2] | Potency [3] | Potency [4] | Potency [5] | Potency [6] | Potency [7] | Potency [8] | Potency [9] | Potency [10] | Potency [11] | Potency [13] | Potency [16] | Potency [14] | Potency [18] | Potency [17] | Potency [15]

NC(=O)C(Cl)Cl
inactive: Potency [1] | Potency [2] | Potency [3] | Potency [4] | Potency [5] | Potency [6] | Potency [7] | Potency [8] | Potency [9] | Potency [10] | Potency [11] | Potency [13] | Potency [16] | Potency [14] | Potency [17] | Potency [15]

COc1c2c(cc3c1OCO3)CCN(C)C2
inactive: Potency [1] | Potency [2] | Potency [3] | Potency [4] | Potency [5] | Potency [6] | Potency [7] | Potency [8] | Potency [9] | Potency [10] | Potency [11] | max response [12] -9.04% | Potency [13] | Potency [16] | Potency [14] | Potency [18] | Potency [17] | Potency [15]

CC(C)Br
inactive: Potency [1] | Potency [2] | Potency [3] | Potency [4] | Potency [5] | Potency [6] | Potency [7] | Potency [8] | Potency [9] | Potency [11] | max response [12] -13.8% | Potency [13] | Potency [16] | Potency [14] | Potency [18] | Potency [17] | Potency [15]

OCC(Br)CBr (centres undefined)
inactive: Potency [1] | Potency [2] | Potency [3] | Potency [4] | Potency [5] | Potency [6] | Potency [7] | Potency [8] | Potency [9] | Potency [10] | Potency [11] | max response [12] -11.1% | Potency [13] | Potency [16] | Potency [14] | Potency [17]

CCCCC(CC)COC(=O)c1ccccc1C(=O)OCC(CC)CCCC (centres undefined)
inactive: Potency [1] | Potency [2] | Potency [3] | Potency [4] | Potency [5] | Potency [6] | Potency [7] | Potency [8] | Potency [9] | Potency [10] | Potency [11] | Potency [13] | Potency [16] | Potency [14] | Potency [18] | Potency [17] | Potency [15]

CC(=O)[O-].CC(=O)[O-].[Co+2]
inactive: Potency [1] | Potency [2] | Potency [4] | Potency [5] | Potency [6] | Potency [7] | Potency [8] | Potency [9] | Potency [10] | Potency [11] | max response [12] 8.26% | Potency [13] | Potency [16] | Potency [14] | Potency [18] | Potency [17] | Potency [15]
active: Potency [3] 21.9 µM

CCCN
inactive: Potency [1] | Potency [2] | Potency [3] | Potency [4] | Potency [5] | Potency [6] | Potency [7] | Potency [8] | Potency [9] | Potency [10] | Potency [11] | Potency [13] | Potency [16] | Potency [14] | Potency [18] | Potency [17] | Potency [15]
